The test concerns VDR:RXRa (NR concentration 270 nM, RXRa partner concentration 90 nM). The experiment in a line: PBM binding z-score (relative to random genomic background probes); higher = stronger binding; sequences stand for … in GC…GCGATTGACAGCGTAGAATGAAGG
As for the experimental part: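 Protein-binding microarray (Agilent 4x180K custom design, double-stranded 60-nt probes: 5' GC cap, 34-nt variable region, 24-nt constant primer region; full probe sequence given). Purified or IVT nuclear receptor:RXRα heterodimers (3:1 NR:RXRα, mostly 270:90 nM) or homodimers were incubated for 1 h in PBS with 2% milk and no ligand, then detected with Alexa488 antibodies. Fluorescence from o1-orientation probes (~5 replicates averaged) was converted to z-scores against 500 random hg19 background probes. Variable regions are seed direct-repeat (DR0–DR5) sites, all their single-nucleotide variants and half-site ablations.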
CGTCAAAGTTCAGGGTAACGTAACAGAAAGCAGC returned a PBM binding z-score of 2.8.
The sequence GCTGGTAGATCAAGGTTAAGAAAGACTAAGCTAA yielded a PBM binding z-score of 0.201.
In the case of CGAACTAGGTCAGAAAAGGACAGTGAAGGATGAT it was 0.459; in that of TAGCCTAGGTCATGCGGGCGAGTATAGTGTCGGC, 1.72.
Take TGAATAAGGTTATAAGATCAGGGAACGTTGCAAA: the PBM binding z-score came out at 0.743.
As to GCGACTGGGGCAAAGCAGGGTACCATAAGGTTGG, the PBM binding z-score is -0.276.
With TCTTGTAGTTCAATAGAGGTTAAGAAAGTGCGCT, the PBM binding z-score came out at 3.41.
Turning to CAAACTAGGTCAAGAGGTCAAAGACCGCTTCCCG, the PBM binding z-score was 5.93.
In the case of CCTATTAGTCGACCATAAGGGCAACCGAAGCTCG it was 0.145; in that of GCGACTAGGGCAAAGCAGGTTACCATAAGGTTGG, -0.209; in that of TCGAGTAGGTTAGTCGGGGCATTCGGCCAACATA, 2.15.
On to TCAGACAGGTGAAAGTAACTCAGGTACGCAGTCG, for which the PBM binding z-score came out at 0.591.
As for AGAATGAGGTTACCACAGATCAGGGAAACGCTTG, the PBM binding z-score was 1.23.
As to ATCGAAAGGTCGTGAGGTGGGTATACAGAAAGGC, the PBM binding z-score worked out at 3.58.
Consider GCTGCTAGGTCAGGTTGGTCAGGTAACGGGTACG, for which the PBM binding z-score worked out at 0.625.
Consider GCTTCTAGGTCAGGTTGGTCAGCTAACGGGTACG, for which the PBM binding z-score stood at 0.953.
As for GCCGCTAGGTCAACTGATGGTCAGCTAAAGCTCG, the PBM binding z-score turned out to be 1.45.
AGGATGAGGTTATTAAGATCAGGGAATTGCGGTC showed a PBM binding z-score of 2.66.
For AATACAGGGTCAATAGGCCAGAGTAGGTACGAAT, the PBM binding z-score turned out to be 3.64.
Consider GCTATAAGTTGAAAGGGCAACCGAATGATTCTCG, for which the PBM binding z-score amounted to 0.931.
As to ACTTGCGGGTCAACGAGGTTATAGCACGCGTATA, the PBM binding z-score is 7.55.
The sequence TAGCCTAGGTCATTCAGGGTCCAGTATAGAAAGC showed a PBM binding z-score of 4.41.
In the case of CGTCAAAGTTCAACGAAGGTAACGTAAAGCACGC it was 4.39.
CGTCAAAGTTCAACTACGGTAACGTAAAGCACGC registered a PBM binding z-score of 4.19.
Turning to ACAGACAGGTGAGTGAAGGGAACTCAGCTGGACG, the PBM binding z-score is -0.408.
GCTAGTTGGTCAGTAAAAGGCCACACACCGGTCG returned a PBM binding z-score of -0.219.
As for GCATATAGGAAATACAAGGTGAAAGTCCGATTGT, the PBM binding z-score was -0.189.
In the case of TATACACGGTCAAAGGCCAGAGTACGAATGTCGA it was 0.598; in that of AGAACGAGGGTACGCTGAGTTGATAGCAGAGTAG, 1.15.
In turn, ATATGTAGGTTAAGGGTCATTCATGTTGGTTCGC came in with a PBM binding z-score of 5.08.
Consider TAGCGTAGGTCATTCAGGGGCCAGTATAGAAAGC, for which the PBM binding z-score amounted to 3.37.
The sequence CCTACTGGGCCAGAAAGGTCATTGATGCCGATAA came in with a PBM binding z-score of 4.91.
As for CAAACTCGGTCAAGGTCAAAGTCGGTTTGTGCCA, the PBM binding z-score was 4.95.
The sequence CGTCCAAGGTCAGCAGGTCAGCGAAAGCGACGTG registered a PBM binding z-score of 4.26.
The sequence TCGAGTAGGTTACCAATGGGACATTCAGCTTTCT gave a PBM binding z-score of -0.0477.
As for ATCGAAAGCTCGAGGTGAGTATAGAGAAAGGGAA, the figure is -0.459; as for GCAGATAGGTGAAACGCAGGTAACTCAGGGTGGC, -0.534; as for CTCGAAAGGTCGTGCTAAGGTGAGTATACCAAAC, 3.87.
As for TCGAGTAGGTTAGTCGGGTCATTCAGCCAACATA, the figure is 4.88; as for ATCGAAAGGTCGACGAGGTGAGTATACACCGTTT, 5.23.
